Compound activity from PubChem BioAssay.
A selection: hits, their analogues and other compounds. The true share with any hit is near 7.5%.
KinaseGlo FLuc: blocks Kinase-Glo luciferase, a counter-screen artifact; actives 0.28% (n = 200,000); Q27757; Potency, µM (series often up to 38.3 µM), most hits filed as inhibitors; AID 1379; Kinase-Glo luciferase, ATP luminescence, 8 min; further: nearly all actives have a fitted effect of over 60% in size
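Luminescence was the read-out, taken after 8-minute incubation at ambient temperature. Luciferase turned over luciferin with 10 uM ATP in imidazole pH 7.2 buffer containing KCl, MgCl2, Tween 20 and BSA.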
Rab9 prom act: activators of Rab9 promoter | Huh7 Rab9 promoter-luciferase reporter, luminescence, 24 h | Potency, µM (top dose mostly 9.22 µM), hits mostly activators | actives 2.8% (n = 320,000) | AID 485297; further: nearly all actives have a fitted effect of over 60% in size
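Rab9 promoter-driven luciferase in stably transfected Huh7 cells; 1500 cells/well rested 2 h, exposed to compound in DMSO for 24 h at 37 °C, 5% CO2. Luminescence read 10 min after adding luciferase reagent at ambient temperature.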
SMN2 splice enh: enhancers of SMN2 splice variant expression | HEK293 SMN2-luciferase splicing reporter, luminescence, 30-36 h | Potency, µM (series often up to 46.1 µM), most hits filed as activators | actives 2.8% (n = 210,000); further: nearly all actives have a fitted effect of over 55% in size
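HEK293 cells carry an SMN2 minigene-luciferase reporter in which exon 7 inclusion puts luciferase in frame. Cells were seeded at 2000 cells/well, attached for 10-12 hours, then exposed to compounds for 30-36 hours at 37C before ONE-Glo luminescence.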
NPC1 promoter act: activators of NPC1 promoter; Huh7 NPC1 promoter luciferase reporter, 24 h; Potency, µM (highest dose often 9.22 µM), hits mostly activators; actives 2.4% (n = 320,000); further: nearly all actives have a fitted effect of over 60% in size
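Compounds in DMSO were transferred onto Huh7 NPC1-luciferase reporter cells pre-incubated 2 h; after 24 h at 37 °C, Amplite reagent was dispensed and luminescence recorded 10 min later.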
ELG1 genotox: induces genotoxicity in HEK293T cells with luciferase-tagged ELG1; actives 1.3% (n = 330,000); AID 504466; HEK293T ELG1-luciferase reporter, luminescence, 16 h; Potency, µM (doses to about 46 µM), most hits filed as activators; further: nearly all actives have a fitted effect of over 60% in size
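Genotoxicity was scored as increased ELG1-luciferase reporter signal, measured by ONE-Glo luminescence (30 min, room temperature). Compound or vehicle exposure of the HEK293T reporter cells lasted 16 hr at 37°C.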
FLuc modulator: inhibits or activates purified firefly luciferase, miR-21 counter-screen; P08659; purified FLuc, Km substrates, luminescence inhibition; Potency, µM (titrated, usually from 57.5 µM), actives largely listed as inhibitors; actives 6.9% (n = 360,000); AID 588342; further: nearly all actives have a fitted effect of over 55% in size
Target sequence (P08659 whole entry, looked up): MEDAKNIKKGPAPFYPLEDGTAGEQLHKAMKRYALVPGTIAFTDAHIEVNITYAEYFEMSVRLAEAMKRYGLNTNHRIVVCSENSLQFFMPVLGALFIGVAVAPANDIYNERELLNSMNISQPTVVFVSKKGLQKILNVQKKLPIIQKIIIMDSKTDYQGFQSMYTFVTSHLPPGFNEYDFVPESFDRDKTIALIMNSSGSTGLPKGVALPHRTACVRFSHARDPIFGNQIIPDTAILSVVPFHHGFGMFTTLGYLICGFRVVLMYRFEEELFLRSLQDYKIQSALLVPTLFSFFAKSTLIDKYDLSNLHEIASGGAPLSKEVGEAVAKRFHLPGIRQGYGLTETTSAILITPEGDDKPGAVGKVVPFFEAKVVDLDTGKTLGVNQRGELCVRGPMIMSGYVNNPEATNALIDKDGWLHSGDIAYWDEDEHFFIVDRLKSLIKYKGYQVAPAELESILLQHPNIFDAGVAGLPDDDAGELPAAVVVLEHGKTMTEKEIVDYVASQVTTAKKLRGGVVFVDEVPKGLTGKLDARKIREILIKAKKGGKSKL
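Biochemical qHTS of compounds, final roughly 60 µM downward over six points, against 10 nM purified firefly luciferase using Km concentrations of substrates (10 uM D-luciferin, 10 uM ATP) in Tris acetate pH 7.5 buffer; luminescence output.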
A number is an active result; i = inactive; ? = inconclusive; nt = no result shown; ! = a repeat was not active; [ ] = another dose, or the depositor's remark. The call rests on the fitted dose curve; in most records, active means well fitted curve in the direction sought with a large enough effect; inconclusive means small, poorly fitted or top-dose-only effect, or another doubt; inactive means no such curve, though single readings can be large; an effect the other way counts as inactive or inconclusive.

SMILES	KinaseGlo FLuc	Rab9 prom act	SMN2 splice enh	NPC1 promoter act	ELG1 genotox	FLuc modulator
Cc1noc(NS(=O)(=O)c2ccc(N/C=C/C(=O)c3ccc(F)cc3)cc2)c1C	i	i	i	i	i	21.3µM
Cc1cc(NC(=O)c2ccc(Br)o2)ccc1NC(=O)c1ccco1	nt	i	nt	i	?	?
O=C(Nc1cc2nn(-c3ccccc3)nc2cc1Cl)c1ccco1	i	3.55µM	11.2µM	3.98µM	9.2µM	?
COc1ccc(OCc2cc(C(=O)N3CCC(OC)CC3)no2)c2ccccc12	nt	2.5µM	nt	?	?	11µM
COc1ccc(NC(=O)c2c(NCc3cccc(OC)c3)sc3c2CCCC3)cc1	nt	nt	nt	nt	nt	i
Cc1cc(O)c(/C=N/Nc2ccc(F)cc2)c(=O)o1	i	i	i	i	i	13.5µM
Cc1ccccc1CN1C(=O)c2ccccc2S(=O)c2ccc(C(=O)NCc3ccco3)cc21 (stereo unspecified)	nt	nt	i	nt	nt	i
C/C(=N\NC(=O)C1CC1)c1ccc(NC(=O)c2ccc(Br)o2)cc1	i	i[1.84 µM]	i	?	?	i
CCOC(=O)c1c(C)[nH]c(C)c1C(=O)COC(=O)c1ccc(Cl)nc1	nt	nt	nt	nt	i	nt
c1ccc(Cn2c[n+](Cc3ccccc3)c3ccccc32)cc1	nt	i	nt	i	i	i
COc1ccccc1N1CCN(/N=C/C(Cl)=C/c2ccccc2)CC1	nt	3.2µM	nt	2.5µM	i	5.4µM
O=C(O)c1ccccc1-c1nc2ccccc2[nH]1	i	?	i	i	i	13.5µM
Cc1ccc(-n2ncc3c(NCCCOC(C)C)ncnc32)c(C)c1	i	i	i	i	i	i
Cc1ccc(OC(=O)c2ccc3snnc3c2)cc1	i	i	i	i	i	9.5µM
N#Cc1ccccc1OCC(=O)NC(=O)NCc1ccco1	nt	?	nt	?	?	19µM
CCOc1ccc(C(=O)Nc2ccc3[nH]ncc3c2)cc1	nt	1.4µM	nt	1.3µM	i	1.3µM
CCc1nc(-c2ccc(C)nc2OC)no1	i	i	i	i	i	i[2.3 µM]
Cc1nc(NC(=O)C2CCCC2)sc1Cc1ccc2c(c1)OCO2	i	?	?	i	i	16.9µM
O=C(c1cn(-c2ccccc2)nc1-c1cccs1)N1CCOCC1	i	i	i	i	i	?
c1ccc2nc(-c3ccc(-n4ccnc4)cc3)ccc2c1	nt	0.631µM	nt	1µM	2.59µM	3.38µM
O=C(O)c1ccc(-n2c(O)c(C=C3N=c4ccccc4=N3)sc2=S)cc1	nt	i	nt	i	i	13µM
COc1cccc(C(=O)/C=C/Nc2ccc(S(=O)(=O)Nc3cccc(C(C)=O)c3)cc2)c1	i	i	i	i	i	i
Cc1cc(C)n(Cc2ccc(NC(=O)c3nn(C)cc3[N+](=O)[O-])cc2)n1	i	i	i	i	i	i
Cc1ccc(C(=O)Cn2cnc3ccccc3c2=O)cc1	i	2.5µM	11µM	?	?	21µM
O=C(/C=C/c1ccco1)Nc1ccccc1N1CCOCC1	i	i	i	i	i	i
SMILES	KinaseGlo FLuc	Rab9 prom act	SMN2 splice enh	NPC1 promoter act	ELG1 genotox	FLuc modulator
O=C(O)c1ccc(C(=O)Nc2ccc(F)cc2)cc1	nt	i	nt	i	i	i
CCOC(=O)c1sc(NC(=O)c2cccnc2)c(C#N)c1C	i	i	i	i	i	12µM
Cn1c(N)c(C(=O)COC(=O)c2cc(S(=O)(=O)N3CCOCC3)ccc2F)c(=O)n(C)c1=O	nt	nt	nt	nt	i	nt
CC(C)C(NC(=O)C1CCCCC1)C(=O)Nc1ccc2c(c1)OCCO2 (stereo unspecified)	i	2µM	i	1.1µM	?	6µM
C/C(=N\Nc1ccccn1)c1ccc2c(c1)OCO2	i	3.2µM	nt	?	?	21µM
Nc1ccc(C(=O)OCc2nc3ccccc3s2)cc1	i	i	i	i	?	17µM
C=CCNC(=O)c1nn2cccnc2c1Cl	i	i	i	i	i	i
CN(C)Cc1ccc(-c2cc3onc(-c4ccccc4)c3c(=O)n2C)cc1	i[7.66 µM]	nt	i[9.22 µM]	nt	nt	nt
CCOc1ccc(S(=O)(=O)N2CCN(C(=O)C3CCC3)CC2)cc1	nt	i	nt	i	i	i
CCOc1cccc(-c2cc(C(=O)N/N=C/c3ccc(OC)c(CN4CCOCC4)c3)c3ccccc3n2)c1	i	i	i	i	i	6µM
CC1CCC/C(=C\Nc2ccc(C(=O)O)c(O)c2)C1=O (stereo unspecified)	nt	3.5µM	nt	3.5µM	?	11µM
Cc1ccccc1-c1cc(-c2ccccc2O)on1	i	?	7.1µM	?	?	1.9µM
Cc1oc2ncn(CC(C)C)c(=O)c2c1C(=O)NCCCN1CCC(C)CC1	nt	nt	nt	nt	nt	i
O=C(Nc1cccc(Br)c1)c1ccc2nc(N3C(=O)CCC3=O)sc2c1	i	i	i	i	i	17µM
O=C(Nc1ccc(-n2cnnn2)cc1)c1cn2ccccc2n1	nt	1.6µM	nt	1.6µM	?	?
C=CCOc1ccccc1/C=N/NC(=O)c1ccc(Cl)cc1Cl	i	?	i	?	i	15µM
CCSc1nnc(NC(=O)CCNC(=O)c2ccccc2Cl)s1	nt	nt	nt	nt	i	nt
O=C(c1cc(COc2ccc(F)cc2F)on1)N1C[C@H]2CC[C@H]1C2	nt	?	nt	i	i	?
Cc1cc(C)c2cc(C(=O)Nc3ccccc3)[nH]c2c1	nt	3.2µM	nt	4.5µM	?	?
Nc1nonc1-c1nc2ccccc2n1CC(=O)N/N=C/c1ccc(-c2cccc(C(=O)O)c2)o1	i	i	i	i	i	26.9µM
CCCCNc1c(-c2ccc(SC3CCCCC3)cc2)nc2ccccn12	nt	4µM	nt	2.8µM	10µM	4.8µM
CCOC(=O)C1CCC(CN(Cc2ccc(Cl)cc2)S(=O)(=O)c2cc(Cl)cc(Cl)c2)CC1 (stereo unspecified)	nt	nt	nt	nt	nt	i
O=C(CSCc1cnn(-c2ccccc2)c1-n1cccc1)NCc1ccc(F)cc1	nt	nt	nt	nt	nt	i
CCOC(=O)CNC(=O)c1sc(NC(=O)c2ccccc2F)nc1C	nt	?	nt	?	9.2µM	11µM
NC(=O)C1CCN(C(=S)c2ccc(-c3ccc(Br)cc3)o2)CC1	i	?	8.91µM	?	10.3µM!	?
SMILES	KinaseGlo FLuc	Rab9 prom act	SMN2 splice enh	NPC1 promoter act	ELG1 genotox	FLuc modulator
Oc1ccc(C=Nc2cccc3ccccc23)c(O)c1	nt	i	nt	i	i	i
CC(=O)c1ccc(NC(=O)COCc2cc(-c3ccco3)on2)cc1	nt	nt	nt	nt	nt	i
CCOC(=O)c1cc(-c2ccc(F)cc2)n(CCC(=O)NCc2ccccc2OC)c1C	nt	nt	nt	nt	nt	i
COc1ccccc1Cn1ccn(Cc2ccc(C)cc2)c(=O)c1=O	nt	nt	nt	nt	nt	i
COc1cc(OC)c(NS(=O)(=O)c2cc(-c3cnc(C)o3)ccc2OC)cc1Cl	nt	nt	nt	nt	nt	i
Cc1ccc2nc(-c3ccccc3)cc(C(=O)NCC3CCCO3)c2c1 (stereo unspecified)	nt	i	nt	i	i	5.4µM
